ChEMBL document CHEMBL1961873, “Compounds: GSK PKIS; Assays: Nanosyn kinase panel” (2012)

Columns and labels:
[1] = target: CDK3/Cyclin E (Homo sapiens) (UniProt P24864+Q00526); conditions: at 1 µM;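 also: each figure is a mean percent inhibition of the CDK3/cyclin E complex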
[2] = target: Cyclin-dependent kinase 4 (Homo sapiens) (UniProt P11802); conditions: at 0.1 µM
[3] = target: Cyclin-dependent kinase 4 (Homo sapiens) (UniProt P11802); conditions: at 1 µM
[4] = target: Cyclin-dependent kinase 5 (Homo sapiens) (UniProt Q00535); conditions: at 0.1 µM
[5] = target: Cyclin-dependent kinase 5 (Homo sapiens) (UniProt Q00535); conditions: at 1 µM
[6] = target: Cyclin-dependent kinase 6 (Homo sapiens) (UniProt Q00534); conditions: at 0.1 µM
[7] = target: Cyclin-dependent kinase 6 (Homo sapiens) (UniProt Q00534); conditions: at 1 µM
[8] = target: Dual specificity protein kinase CLK2 (Homo sapiens) (UniProt P49760); conditions: at 0.1 µM
[9] = target: Dual specificity protein kinase CLK2 (Homo sapiens) (UniProt P49760); conditions: at 1 µM
[10] = target: Dual specificity protein kinase CLK3 (Homo sapiens) (UniProt P49761); conditions: at 0.1 µM
[11] = target: Dual specificity protein kinase CLK3 (Homo sapiens) (UniProt P49761); conditions: at 1 µM
[12] = target: Dual specificity tyrosine-phosphorylation-regulated kinase 1A (Homo sapiens) (UniProt Q13627); conditions: at 0.1 µM
[13] = target: Dual specificity tyrosine-phosphorylation-regulated kinase 1A (Homo sapiens) (UniProt Q13627); conditions: at 1 µM
[14] = target: Dual specificity tyrosine-phosphorylation-regulated kinase 1B (Homo sapiens) (UniProt Q9Y463); conditions: at 0.1 µM
[15] = target: Dual specificity tyrosine-phosphorylation-regulated kinase 1B (Homo sapiens) (UniProt Q9Y463); conditions: at 1 µM
[16] = target: T1, Dual specificity tyrosine-phosphorylation-regulated kinase 2 (Homo sapiens) (UniProt Q92630); conditions: at 0.1 µM
T1 sequence (whole entry): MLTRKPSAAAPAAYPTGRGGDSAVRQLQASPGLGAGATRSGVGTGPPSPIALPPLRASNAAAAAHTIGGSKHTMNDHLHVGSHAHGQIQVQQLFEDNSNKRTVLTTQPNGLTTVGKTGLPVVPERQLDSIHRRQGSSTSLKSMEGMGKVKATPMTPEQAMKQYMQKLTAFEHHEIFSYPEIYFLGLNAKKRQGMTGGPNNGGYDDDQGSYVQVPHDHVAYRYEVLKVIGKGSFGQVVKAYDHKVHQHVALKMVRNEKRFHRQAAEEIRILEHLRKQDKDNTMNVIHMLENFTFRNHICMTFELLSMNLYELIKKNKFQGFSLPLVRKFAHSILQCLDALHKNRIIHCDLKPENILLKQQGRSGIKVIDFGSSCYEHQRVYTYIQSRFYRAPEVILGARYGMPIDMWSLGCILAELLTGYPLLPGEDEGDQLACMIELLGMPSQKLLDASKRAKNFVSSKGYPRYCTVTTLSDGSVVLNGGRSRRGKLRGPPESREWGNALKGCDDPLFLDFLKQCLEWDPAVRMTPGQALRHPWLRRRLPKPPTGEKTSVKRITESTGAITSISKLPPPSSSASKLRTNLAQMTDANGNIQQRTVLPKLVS

[17] = target: T1, Dual specificity tyrosine-phosphorylation-regulated kinase 2 (Homo sapiens); conditions: at 1 µM
[18] = target: Glycogen synthase kinase-3 alpha (Homo sapiens) (UniProt P49840); conditions: at 0.1 µM
[19] = target: Glycogen synthase kinase-3 alpha (Homo sapiens) (UniProt P49840); conditions: at 1 µM
[20] = target: Glycogen synthase kinase-3 beta (Homo sapiens) (UniProt P49841); conditions: at 0.1 µM;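 also: values are mean percent inhibition of GSK3B activity, from the GSK Published Kinase Inhibitor Set (PKIS) screening dataset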
Sequence of Glycogen synthase kinase-3 beta (Homo sapiens) (P49841 whole entry, looked up): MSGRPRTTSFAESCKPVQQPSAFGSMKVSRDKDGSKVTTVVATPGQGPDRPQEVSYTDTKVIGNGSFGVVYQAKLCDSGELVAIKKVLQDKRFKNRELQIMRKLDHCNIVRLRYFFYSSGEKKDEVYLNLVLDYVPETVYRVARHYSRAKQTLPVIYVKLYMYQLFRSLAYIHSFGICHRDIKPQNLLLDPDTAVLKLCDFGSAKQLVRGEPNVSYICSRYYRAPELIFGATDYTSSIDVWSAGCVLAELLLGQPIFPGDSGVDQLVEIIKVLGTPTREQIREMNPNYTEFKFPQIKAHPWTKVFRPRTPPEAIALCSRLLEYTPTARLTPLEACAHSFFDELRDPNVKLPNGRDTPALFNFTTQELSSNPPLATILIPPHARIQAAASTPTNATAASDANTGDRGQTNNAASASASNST

Sequence of Dual specificity tyrosine-phosphorylation-regulated kinase 1B (Homo sapiens) (Q9Y463 whole entry, looked up): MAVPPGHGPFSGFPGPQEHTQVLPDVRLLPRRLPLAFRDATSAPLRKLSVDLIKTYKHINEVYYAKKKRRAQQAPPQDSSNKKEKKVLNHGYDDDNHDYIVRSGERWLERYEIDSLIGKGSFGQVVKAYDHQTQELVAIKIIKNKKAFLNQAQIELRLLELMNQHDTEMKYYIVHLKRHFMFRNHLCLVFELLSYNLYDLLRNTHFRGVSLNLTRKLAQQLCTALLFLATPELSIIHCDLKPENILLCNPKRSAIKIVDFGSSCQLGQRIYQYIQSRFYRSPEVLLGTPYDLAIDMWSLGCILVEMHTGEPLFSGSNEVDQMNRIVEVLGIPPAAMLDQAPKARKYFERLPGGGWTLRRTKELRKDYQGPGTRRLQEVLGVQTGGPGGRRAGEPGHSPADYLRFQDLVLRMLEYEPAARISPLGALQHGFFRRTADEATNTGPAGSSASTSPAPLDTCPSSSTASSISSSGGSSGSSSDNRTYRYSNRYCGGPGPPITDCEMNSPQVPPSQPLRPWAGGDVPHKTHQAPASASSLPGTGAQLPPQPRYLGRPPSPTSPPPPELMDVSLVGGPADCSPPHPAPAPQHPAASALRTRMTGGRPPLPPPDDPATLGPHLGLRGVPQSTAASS
Sequence of Dual specificity protein kinase CLK3 (Homo sapiens) (P49761 whole entry, looked up): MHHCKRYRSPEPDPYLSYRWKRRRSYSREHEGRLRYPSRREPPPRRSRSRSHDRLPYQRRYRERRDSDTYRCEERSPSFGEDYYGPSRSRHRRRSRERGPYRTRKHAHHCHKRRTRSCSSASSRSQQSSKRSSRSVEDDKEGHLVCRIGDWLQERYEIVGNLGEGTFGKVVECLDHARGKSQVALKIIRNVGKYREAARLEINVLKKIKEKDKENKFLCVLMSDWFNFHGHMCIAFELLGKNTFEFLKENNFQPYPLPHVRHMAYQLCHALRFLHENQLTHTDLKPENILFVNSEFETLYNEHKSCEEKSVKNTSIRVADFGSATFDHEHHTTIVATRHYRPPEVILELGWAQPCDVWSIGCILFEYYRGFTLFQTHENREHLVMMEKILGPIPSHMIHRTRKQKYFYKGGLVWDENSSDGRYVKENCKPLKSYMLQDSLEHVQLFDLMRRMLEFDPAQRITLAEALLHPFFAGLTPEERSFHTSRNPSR
Sequence of Cyclin-dependent kinase 4 (Homo sapiens) (P11802 whole entry): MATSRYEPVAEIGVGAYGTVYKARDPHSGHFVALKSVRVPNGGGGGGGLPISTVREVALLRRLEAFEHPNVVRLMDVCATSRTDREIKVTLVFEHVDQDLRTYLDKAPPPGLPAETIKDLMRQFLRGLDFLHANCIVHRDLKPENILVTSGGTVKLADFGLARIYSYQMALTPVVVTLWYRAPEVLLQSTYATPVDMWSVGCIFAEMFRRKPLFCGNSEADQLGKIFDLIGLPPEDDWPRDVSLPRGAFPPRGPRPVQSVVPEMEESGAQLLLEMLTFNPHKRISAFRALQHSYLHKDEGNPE
Sequence of Cyclin-dependent kinase 5 (Homo sapiens) (Q00535 whole entry, looked up): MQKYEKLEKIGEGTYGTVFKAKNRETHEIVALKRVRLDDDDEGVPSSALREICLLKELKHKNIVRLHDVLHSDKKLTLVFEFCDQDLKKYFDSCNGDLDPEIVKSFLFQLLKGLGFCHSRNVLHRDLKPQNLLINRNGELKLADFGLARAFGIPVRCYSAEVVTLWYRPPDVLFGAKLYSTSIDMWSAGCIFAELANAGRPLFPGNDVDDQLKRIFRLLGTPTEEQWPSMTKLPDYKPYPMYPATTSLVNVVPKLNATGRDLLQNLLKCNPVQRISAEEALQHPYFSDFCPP
Sequence of Cyclin-dependent kinase 6 (Homo sapiens) (Q00534 whole entry): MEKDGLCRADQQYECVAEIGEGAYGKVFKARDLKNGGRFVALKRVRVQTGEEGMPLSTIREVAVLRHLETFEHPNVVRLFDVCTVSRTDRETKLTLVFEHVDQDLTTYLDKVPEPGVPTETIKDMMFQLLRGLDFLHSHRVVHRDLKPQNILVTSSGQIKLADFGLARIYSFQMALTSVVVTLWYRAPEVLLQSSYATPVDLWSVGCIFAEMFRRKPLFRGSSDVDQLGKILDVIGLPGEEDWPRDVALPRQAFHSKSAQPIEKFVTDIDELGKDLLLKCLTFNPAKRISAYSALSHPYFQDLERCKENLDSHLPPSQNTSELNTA
Sequence of CDK3/Cyclin E (Homo sapiens) (P24864 whole entry, looked up): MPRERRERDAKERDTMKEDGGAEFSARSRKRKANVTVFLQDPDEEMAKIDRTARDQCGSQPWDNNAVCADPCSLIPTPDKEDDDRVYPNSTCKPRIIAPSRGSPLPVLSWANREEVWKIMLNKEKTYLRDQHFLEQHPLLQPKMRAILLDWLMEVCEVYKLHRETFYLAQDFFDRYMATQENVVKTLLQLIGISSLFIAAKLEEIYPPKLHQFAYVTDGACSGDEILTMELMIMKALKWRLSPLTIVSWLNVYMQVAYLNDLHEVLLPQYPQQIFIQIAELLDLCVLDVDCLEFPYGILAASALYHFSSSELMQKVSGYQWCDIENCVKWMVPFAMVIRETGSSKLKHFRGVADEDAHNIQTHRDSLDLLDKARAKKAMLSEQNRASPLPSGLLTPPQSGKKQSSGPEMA
Sequence of CDK3/Cyclin E (Homo sapiens) (Q00526 whole entry, looked up): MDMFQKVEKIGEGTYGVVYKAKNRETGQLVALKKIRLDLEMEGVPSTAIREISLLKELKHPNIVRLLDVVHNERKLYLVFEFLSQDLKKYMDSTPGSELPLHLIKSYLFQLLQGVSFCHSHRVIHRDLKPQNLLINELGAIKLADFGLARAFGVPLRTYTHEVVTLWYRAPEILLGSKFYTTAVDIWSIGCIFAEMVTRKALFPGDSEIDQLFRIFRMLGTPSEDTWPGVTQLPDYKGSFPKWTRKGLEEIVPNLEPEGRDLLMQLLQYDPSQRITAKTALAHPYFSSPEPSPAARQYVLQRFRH
Sequence of Dual specificity protein kinase CLK2 (Homo sapiens) (P49760 whole entry, looked up): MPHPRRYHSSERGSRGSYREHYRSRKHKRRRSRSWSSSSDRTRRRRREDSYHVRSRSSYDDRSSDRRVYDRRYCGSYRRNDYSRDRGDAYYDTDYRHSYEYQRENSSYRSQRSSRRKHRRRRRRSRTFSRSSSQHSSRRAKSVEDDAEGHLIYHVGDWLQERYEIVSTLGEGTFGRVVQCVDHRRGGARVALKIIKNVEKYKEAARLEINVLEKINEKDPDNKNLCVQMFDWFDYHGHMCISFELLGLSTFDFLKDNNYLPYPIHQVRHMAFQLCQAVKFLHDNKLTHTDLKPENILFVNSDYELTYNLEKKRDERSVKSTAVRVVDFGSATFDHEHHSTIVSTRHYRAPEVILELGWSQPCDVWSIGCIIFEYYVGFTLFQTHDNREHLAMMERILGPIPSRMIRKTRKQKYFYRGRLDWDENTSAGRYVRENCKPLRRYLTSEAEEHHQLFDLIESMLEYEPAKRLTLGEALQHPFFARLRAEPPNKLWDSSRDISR
Sequence of Glycogen synthase kinase-3 alpha (Homo sapiens) (P49840 2-483 limits assumed): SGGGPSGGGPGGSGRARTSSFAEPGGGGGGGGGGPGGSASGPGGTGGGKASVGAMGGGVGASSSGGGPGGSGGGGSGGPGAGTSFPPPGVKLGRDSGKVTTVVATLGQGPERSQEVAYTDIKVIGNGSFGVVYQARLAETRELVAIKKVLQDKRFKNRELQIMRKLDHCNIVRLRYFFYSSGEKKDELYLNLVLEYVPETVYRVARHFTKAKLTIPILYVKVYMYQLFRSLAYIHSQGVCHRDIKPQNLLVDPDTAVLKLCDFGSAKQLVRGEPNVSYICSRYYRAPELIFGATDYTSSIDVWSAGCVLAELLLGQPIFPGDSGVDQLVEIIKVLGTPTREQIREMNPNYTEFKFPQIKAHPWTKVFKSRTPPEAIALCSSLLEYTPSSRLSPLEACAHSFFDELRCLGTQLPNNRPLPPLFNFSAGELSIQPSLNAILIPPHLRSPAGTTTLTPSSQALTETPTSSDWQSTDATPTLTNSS

SMILES	inhibition [1]	inhibition [2]	inhibition [3]	inhibition [4]	inhibition [5]	inhibition [6]	inhibition [7]	inhibition [8]	inhibition [9]	inhibition [10]	inhibition [11]	inhibition [12]	inhibition [13]	inhibition [14]	inhibition [15]	inhibition [16]	inhibition [17]	inhibition [18]	inhibition [19]	inhibition [20]
FC(F)(F)c1cccc(Nc2nccc(-c3cnn4nc(-c5ccccc5)ccc34)n2)c1	2.5%	1.39%	5.84%	0.4%	3.29%	0.39%	2.53%	57.2%	92.1%	1.66%	6.92%	1.59%	8.11%	0.33%	8.12%	1.14%	0.09%	23.5%	67.8%	–
NS(=O)(=O)c1ccc(N/N=C2\C(=O)Nc3ccc(-c4cnco4)cc32)cc1	89.2%	6.57%	42%	50.2%	71.8%	9.49%	50.3%	5.36%	35.9%	-3.12%	1.68%	29.3%	81.2%	4.08%	38.5%	9.21%	52%	31.6%	67.4%	26.4%
O=C(Nc1n[nH]c2nc(-c3ccc(O)cc3)c(Br)cc12)C1CC1	78.2%	42%	73.9%	14.7%	55.3%	38.9%	74.7%	1.45%	5.65%	2.91%	8.39%	17.6%	55.5%	33.2%	71.7%	12.4%	53.3%	82.8%	85.7%	–
COc1cc2ncn(-c3cc(OCc4cccs4)c(C(N)=O)s3)c2cc1OC	2.15%	-2.57%	-2.26%	-2.83%	-2.03%	-5.45%	-6.37%	2.46%	6.46%	-1.61%	0.59%	-2.96%	-0.93%	-3.74%	-1.79%	0.17%	4.35%	0.28%	6.22%	0.55%
CCc1nccc2c1nc(-c1nonc1N)n2CC	-0.63%	1.93%	2.76%	1.21%	2.65%	-8.01%	-0.61%	1.1%	2.67%	-0.31%	2.23%	2.9%	7.05%	2.47%	6.3%	-0.4%	3.18%	0.44%	7.97%	2.74%
C[C@@H](Oc1cc(-n2cnc3ccc(OC4CCN(C)CC4)cc32)sc1C(N)=O)c1ccccc1Cl	0.13%	-0.83%	-0.3%	-2.91%	-2.26%	-5.27%	-2.7%	3.05%	6.53%	-2.76%	-2.38%	-0.72%	0.72%	-4.55%	-3.42%	2.47%	7.45%	-1.18%	-0.34%	-1.76%
O=C(Nc1n[nH]c2cc(-c3ccccc3)ccc12)C1CC1	4.6%	3.5%	9.81%	1.28%	5.17%	1.28%	23.7%	1.71%	2.28%	0.78%	2.33%	5.04%	6.14%	1.94%	3.5%	2.82%	4.68%	6.53%	32.7%	–
COc1ccc2cc(-c3c(-c4ccncc4)nc(-c4ccc(S(C)(=O)=O)cc4C)n3C)ccc2c1	-3.73%	3.77%	4.56%	0.42%	-0.58%	0.01%	1.21%	0.85%	-1.59%	1.66%	2.06%	2.19%	7.68%	0.76%	2.36%	3.55%	4.35%	2.9%	6.04%	2.27%
O=C1Nc2ccc(I)cc2C1=Cc1cc(Br)c(O)c(Br)c1	-2.28%	4.82%	6.47%	0.5%	0.26%	-0.1%	0.92%	1.63%	4.77%	-0.91%	-0.23%	1.95%	4.99%	-0.26%	3.56%	4.72%	8.06%	0.99%	5.19%	0.29%
CS(=O)(=O)CCNCc1ccc(-c2ccc3ncnc(Nc4ccc(OCc5ccccc5)c(Br)c4)c3c2)o1	-3.92%	-1.53%	-0.83%	-3.53%	-2.4%	-4.44%	-4.65%	1.39%	-1.17%	-3.26%	-3.65%	-3.54%	-2.54%	-5.79%	-4.49%	2.81%	1.15%	-0.62%	-0.89%	-1.65%
NS(=O)(=O)c1ccc(N/N=C2\C(=O)Nc3ccc(C(=O)NCCCn4ccnc4)cc32)cc1	88.6%	16.6%	57.1%	33.8%	72.8%	10%	57.2%	15.6%	66.1%	1.77%	8.02%	7.66%	15.9%	4.25%	15.6%	4.62%	16.2%	40.6%	76%	39.7%
CCS(=O)(=O)c1ccc(OC)c(Nc2ncc(-c3cccc(-c4ccccc4F)c3)o2)c1	1.22%	0.53%	-0.45%	0.5%	3.33%	0.01%	1.94%	5.83%	36.9%	2.7%	13.9%	3.84%	26%	3.9%	18.5%	1.46%	10.3%	2.37%	9.24%	1.65%
O=C(Nc1n[nH]c2cc(-c3cc(F)ccc3F)ccc12)C1CC1	5.19%	1.96%	8.77%	0.68%	5.38%	4.69%	39.6%	-0.48%	1.29%	0.11%	1.26%	2.37%	4.39%	-0.4%	-0.93%	2.2%	3.59%	7.07%	30.4%	–
Nc1nccc(-c2c(-c3ccc(F)cc3)ncn2C2CCC(O)CC2)n1 (stereo unspecified)	-0.81%	0.24%	1.17%	0.55%	1.98%	1.41%	1.1%	1.54%	0.55%	1.02%	3.28%	2.86%	5.97%	3.71%	5.6%	-1.97%	-2.78%	0.95%	5.67%	1.63%
